The results in this text go back to PubChem BioAssay AID588451 (Broad Institute, 2011).

Each structure is given as a SMILES string. Results with a measured potency or affinity are listed apart. The source made the active and inactive calls. No rule for the calls is given here.

The target in the test is Luciferin 4-monooxygenase (Photinus pyralis) (UniProt P08659). The test can be described thus: inhibition of purified Photinus pyralis luciferase – biochemical, dry powder samples, plate reader, dose response (AID 588451).
Luciferin 4-monooxygenase (Photinus pyralis), sequence (P08659 whole entry, looked up): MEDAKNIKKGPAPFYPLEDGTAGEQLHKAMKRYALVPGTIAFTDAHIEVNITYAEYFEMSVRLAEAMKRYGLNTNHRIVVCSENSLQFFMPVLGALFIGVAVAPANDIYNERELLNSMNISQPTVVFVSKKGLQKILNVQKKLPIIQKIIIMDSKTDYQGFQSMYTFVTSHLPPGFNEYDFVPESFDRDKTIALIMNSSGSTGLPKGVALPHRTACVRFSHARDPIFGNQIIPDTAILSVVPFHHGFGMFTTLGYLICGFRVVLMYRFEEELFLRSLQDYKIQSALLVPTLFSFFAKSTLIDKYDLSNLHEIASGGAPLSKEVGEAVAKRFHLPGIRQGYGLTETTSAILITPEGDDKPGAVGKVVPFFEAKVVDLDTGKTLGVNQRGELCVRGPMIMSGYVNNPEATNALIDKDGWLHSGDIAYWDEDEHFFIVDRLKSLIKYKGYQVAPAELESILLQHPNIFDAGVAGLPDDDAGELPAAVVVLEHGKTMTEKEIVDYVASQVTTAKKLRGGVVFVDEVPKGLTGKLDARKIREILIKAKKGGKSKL

Consider `Cc1ccc(C(=O)N/N=C/c2ccc([N+](=O)[O-])s2)cc1`, for which the molecule was classed as inactive.
